Assay results reported in PubChem BioAssay AID588795 (National Center for Advancing Translational Sciences (NCATS), 2011).
“And” between values parts separate entries of the source, which are not always exact repeats. Identical values can stand only once. The campaign covered roughly 390,000 compounds. About 1,400 (0.36%) were called active. Another 2% or so got no clear call; they are omitted. What follows is part of a selection rich in actives, with near analogues and random picks from the rest. Values without a mark were called inactive. The call rests on the fitted dose curve; in most records, active means well fitted inhibition curve with a large enough effect; inconclusive means small, poorly fitted or top-dose-only effect; inactive means no such curve, though single readings can be large or run the other way.

Biological target: Flap endonuclease 1 (Homo sapiens) (UniProt P39748)
Test: qHTS Assay for the Inhibitors of Human Flap endonuclease 1 (FEN1). Further: nearly all actives have a fitted effect of over 65% in size.
Settings: Recombinant FEN1 flap cleavage, fluorescence, 15 min; series mostly up to 114 µM; activity change, negative = inhibition: at the top concentration
Summary of the method: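 Potency values derive from four-parameter Hill fits of normalized qHTS data. The reaction used 10 nM FEN1 preincubated 15 min at room temperature with compound, then 50 nM DNA substrate, read at 0 and 15 min.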
On the % scale 0 is the no-effect control and ±100 the full control effect; potency means the concentration at half of the fitted maximal effect.

Chain of Flap endonuclease 1 (Homo sapiens) (P39748 whole entry, looked up): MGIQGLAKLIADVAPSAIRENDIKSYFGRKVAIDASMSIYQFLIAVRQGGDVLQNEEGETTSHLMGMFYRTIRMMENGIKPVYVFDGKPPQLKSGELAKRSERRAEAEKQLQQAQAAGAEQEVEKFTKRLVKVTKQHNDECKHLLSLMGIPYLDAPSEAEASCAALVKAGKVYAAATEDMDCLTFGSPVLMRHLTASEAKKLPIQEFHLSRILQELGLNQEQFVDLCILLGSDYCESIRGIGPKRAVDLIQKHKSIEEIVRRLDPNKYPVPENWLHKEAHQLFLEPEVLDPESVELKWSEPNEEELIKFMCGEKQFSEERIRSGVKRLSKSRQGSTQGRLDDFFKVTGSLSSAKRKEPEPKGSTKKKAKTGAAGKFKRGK

| Structure (SMILES) | activity change, negative = inhibition [%] | Potency |
| --- | --- | --- |
| COc1ccc(C2Nc3ccc(NC(=O)COC(C)=O)cc3C(=O)N2Cc2ccccc2)cc1COc1ccc(NC(C)=O)cc1 (configuration not stated) | -3.55 |  |
| CC(=O)Nc1cccc(C(=O)OCC(=O)c2ccc3c(c2)OCO3)c1 | 1.33 |  |
| CCc1cnc2c(c1SCC(=O)c1ccccc1)c(=O)n(C)c(=O)n2C | 7.78 |  |
| O=c1[nH]c2ccccc2n2c(-c3ccccc3)nnc12 |  | 79.4 µM (active) and 20 µM (active) |
| CC1(OC(=O)C2CCCC2)C(=O)C=C2C=C(c3ccc(C#N)cc3)OC=C2C1=O (configuration not stated) |  | 20 µM (active) |
| Cc1ccc(C)c(Nc2nnc(-c3ccc(C)c(S(=O)(=O)N4CCCCC4)c3)c3ccccc23)c1 |  | 89.1 µM (active) |
| Cc1cccc(Oc2c([N+](=O)[O-])c(=O)n(C)c3ccccc23)c1 |  | 20 µM (active) |
| COC(=O)c1ccc2c(c1)N(CC(=O)Nc1ccc(C)c(C)c1)C(=O)c1ccccc1S2 | 7.24 |  |
| O=C(CCS(=O)(=O)c1ccccc1)N(Cc1cccnc1)c1nc2c(F)cccc2s1 | -0.704 |  |
| COc1ccc(OC)c(NC(=O)C2CCCN(S(=O)(=O)c3ccc4c(c3)CCCC(=O)N4)C2)c1 (configuration not stated) | 13.2 |  |
| Cc1ccc(NC2=C(c3ccc(C(F)(F)F)cc3)C(=O)c3ccccc32)cc1F | 11 |  |
| Cn1cccc1/C=C1\SC(=S)N(NC(=O)c2ccc(Cl)cc2)C1=O | 3.67 |  |
| CC1(C)C=Cc2c(ccc(C(=O)/C=C/c3ccccc3)c2O)O1 | -7.78 |  |
| O=S(=O)(Nc1cccc2cccnc12)c1cccc2cccnc12 | 2.67 |  |
| CN(C)C1=C2C=CC=CC2/C(=C2/C=Cc3ccccc32)C=C1 (configuration not stated) | 16.4 |  |
| CN(C(=O)COC(=O)c1cc(-c2ccco2)nc2ccccc12)C1CCS(=O)(=O)C1 (configuration not stated) |  | 50.1 µM (active) |
| C#CCOCCOCCOCCNc1nc(N2CCN(C(=O)[C@H](CCC(=O)O)n3cc(CN)nn3)CC2)nc(N2CCN(C(=O)[C@H](CCC(=O)O)n3cc(CN)nn3)CC2)n1 | -21.9 |  |
| CCCCNC(=O)Cn1c(SCc2cccc(Cl)c2)nc2ccncc21 | -5.18 |  |
| CCOc1cccc(/C=N/N2C(=O)CSC2=S)c1O | 1.58 |  |
| COc1cc(OC)c2c(C)cc(=O)oc2c1C(CCN1CCCCC1)c1ccc(N(C)C)cc1 (configuration not stated) | -18.3 |  |
| CSc1n[nH]c(-c2ccco2)n1 | 7.75 |  |

| Structure (SMILES) | activity change, negative = inhibition [%] | Potency |
| --- | --- | --- |
| CNc1ccc(-c2nc(-c3ccco3)no2)cc1[N+](=O)[O-] | -8.06 |  |
| Brc1nc2ncnc(NCc3ccco3)c2[nH]1 | -16.5 |  |
| CCN(CC)/[N+]([O-])=N/OCOC(=O)Cc1c(C)n(C(=O)c2ccc(Cl)cc2)c2ccc(OC)cc12 | -21 |  |
| COc1ccc(Cc2nnc(NC(=O)Cc3cccs3)s2)cc1 |  | 56.2 µM (active) |
| O=C(c1cnn2c1NC(=C1CC1)C=C2C(F)F)N1CCc2ccccc2C1 | 6.45 |  |
| O=C(NCc1ccccc1)C(=O)NCC(c1ccco1)S(=O)(=O)c1ccc(Cl)cc1 (configuration not stated) | 15.8 |  |
| O=C(C1COc2ccccc2O1)N(Cc1cccnc1)c1nc2c(F)cc(F)cc2s1 (configuration not stated) | -15 |  |
| CCN1/C(=C/c2ccc3ccc(C)cc3[n+]2CC)Sc2ccccc21 |  | 50.1 µM (active) |
| CC(C)(C)n1ncc2c(=O)n(Cc3c(Cl)cccc3Br)cnc21 | -20 |  |
| S=c1[nH]nc(-c2cc(-c3ccsc3)n[nH]2)n1-c1ccccc1 | -2.28 |  |
| CN1CCN(c2oc(-c3ccc(COc4ccc(Cl)cc4)o3)nc2C#N)CC1 | -18.9 |  |
| Nc1nc(N)c(N=O)c(N)n1 | -13.9 |  |
| O=C(COC(=O)CCCN1C(=O)c2cccc3cccc(c23)C1=O)NC1CCS(=O)(=O)C1 (configuration not stated) | -17.4 |  |
| CN(C(=N)N)c1ccc(/C=C2\C=Cc3ccccc32)cc1 | -10.5 |  |
| COc1ccccc1NC(=O)CSc1oc(-c2ccco2)nc1S(=O)(=O)c1ccc(Br)cc1 | -7.55 |  |
| COc1ccc(CN(Cc2ccccc2)C(=O)c2ccc(O)cc2)cc1COc1ccc(NC(C)=O)cc1 | -4.6 |  |
| O=[N+]([O-])c1c(NCCO)cc(Sc2nc3ccccc3s2)c2nonc12 |  | 44.7 µM (active) |
| COc1cc2nc(C#Cc3nc4cc(OC)c(OC)cc4[nH]3)[nH]c2cc1OC | 3.58 |  |
| CCc1nnc(NC(=O)c2cc(S(=O)(=O)N3CCCCC3)ccc2C)s1 | -10.7 |  |
| CCc1c(C)nc2c(OC)cccc2c1Cl |  | inactive |
| O=C(CN1C(=O)c2cccc3cccc(c23)C1=O)N1CCCCC1 | -12.2 |  |

| Structure (SMILES) | activity change, negative = inhibition [%] | Potency |
| --- | --- | --- |
| C=CCn1c(=S)[nH]c2scc(-c3ccco3)c2c1=O |  | 39.8 µM (active) |
| O=[N+]([O-])c1ccc(S(=O)(=O)N2CCN(c3nc(-c4ccccc4)nc4ccccc34)CC2)cc1 | -12.2 |  |
| CN=C1S/C(=C\c2c(OC)cc(OC)cc2OC)C(=O)N1C | -1.06 |  |
| Cn1c(COc2ccccc2C(C)(C)C)nc2ccccc21 | -2.63 |  |
| ClC/C=C/C[n+]1ccccc1Cl | -1.32 |  |
| O=C1COc2ccc(-c3csc(-c4ccc(Cl)cc4)n3)cc2N1 | 1.81 |  |
| CC(C)(C)C1CCC(NC(=O)c2cnn3c2NC(=C2CC2)C=C3C(F)F)CC1 (configuration not stated) | -7.54 |  |
| COCCNC(=O)Nc1ccc2nc(-c3ccco3)c(-c3ccco3)nc2c1 |  | 11.2 µM (active) |
| Cc1ccc(-c2nnc(Nc3ccc(C(=O)N(C)C)cc3)c3ccccc23)cc1S(N)(=O)=O | -12.6 |  |
| C#CCOCCOCCOCCNc1nc(N2CCN(C(=O)Cn3cc(CCO)nn3)CC2)nc(N2CCN(C(=O)[C@H](CCCCN)n3cc(CCCC)nn3)CC2)n1 | 16.4 |  |
| N#CC1=C(N)Oc2cc(O)ccc2C1C1CCCCC1 (configuration not stated) | 0.703 |  |
| OC(CBr)CN1CCCCC1 (configuration not stated) | -5.74 |  |
| CCOC(=O)c1sc2nc(CSCC(=O)OCc3ccc(C(=O)OC)o3)[nH]c(=O)c2c1C | -1.9 |  |
| C(=Nc1ccc(/C=C/c2ccnc3ccccc23)cc1)c1cc2c3c(c1)CCCN3CCC2 | -9.3 |  |
| COc1ccc(Cl)cc1NC(=O)CCn1c(=O)c2cccn2c2ccccc21 | 1.92 |  |
| C=COC(=O)N1CCN(/[N+]([O-])=N/Oc2ccc([N+](=O)[O-])cc2[N+](=O)[O-])CC1 | -25.1 |  |
| O=c1cc(-c2ccccc2)n2c(SCc3ccccc3)nnc2[nH]1 | -5.27 |  |
| CC(C)(C)c1ccc(C(=O)C[N+]2(C)CCCc3ccccc32)cc1 (configuration not stated) | -18.8 |  |
| NS(=O)(=O)c1ccc(NC(=O)CSc2nnc3c(n2)[nH]c2ccccc23)cc1 | 11.1 |  |
| CC1(OC(=O)CCc2ccccc2)C(=O)C=C2C=C(c3ccc(C#N)cc3)N(CCc3ccccn3)C=C2C1=O (configuration not stated) | 6.95 |  |
| COC(=O)CCCC1=CC2=CC(=O)C(C)(OC(=O)c3cccs3)C(=O)C2=CN1c1cccc(C#N)c1 (configuration not stated) | -1.74 |  |

| Structure (SMILES) | activity change, negative = inhibition [%] | Potency |
| --- | --- | --- |
| CN(C)c1ccc(/C=N\Nc2ccc([N+](=O)[O-])cc2[N+](=O)[O-])cc1Cl | 2.15 |  |
| Cc1ccc(-c2cc(N)n(Cc3cccc(Cl)c3)n2)cc1 | -16.4 |  |
| O=C(O)c1c(Br)c(Br)c(Br)c(Br)c1C1c2ccc(O)cc2Oc2cc(O)ccc21 |  | 3.98 µM (active) |
| CCOC(=O)c1c(Cc2ccc(Cl)cc2)c[nH]c1C |  | 89.1 µM (active) |
| CCOc1nc(NCCN2CCOCC2)nc(Nc2ccc(C)cc2)n1 | -1.38 |  |
| CCCCOc1ccc(C(=O)NO)cc1 | 0.524 |  |
| CCCC(=O)N1CCN(c2nc3c(OC)ccc(C)c3s2)CC1 | -8.18 |  |
| c1ccc(CSc2nnc(-c3ccco3)c(-c3ccco3)n2)cc1 |  | 56.2 µM (active) |
| OC[C@@H]1O[C@H](n2cnc3c(SCc4ccccc4)ncnc32)[C@H](O)[C@H]1O | 3.88 |  |
| COc1ccccc1NC(=O)Nc1nnc(Cc2ccc(F)cc2)s1 | 26.2 |  |
| OC(Cc1ccc2ccccc2n1)c1ccc(Cl)c(Cl)c1 (configuration not stated) | -4.3 |  |
| COc1ccc(NC(=O)CN2C(=O)C(c3ccccc3)=NC23CCCCCC3)cc1OC | -12.5 |  |
| O=C(c1ccco1)N(Cc1cccs1)c1ccc(O)cc1 | -3.59 |  |
| Cc1ccc(-c2nn(-c3ccccc3)cc2/C=C2\SC(=S)N(CCCCCC(=O)O)C2=O)o1 |  | 31.6 µM (active) |
| Cc1ccc(Cl)cc1NC(=O)/C(C#N)=C\c1cn(Cc2ccc(F)cc2)c2ccccc12 |  | 89.1 µM (active) |
| CCc1ccc(OCCCn2c(CCCNC(=O)C3CCCCC3)nc3ccccc32)cc1 | 7.45 |  |
| COc1cc2nc(N3CCCN(C)CC3)nc(NC(C)C)c2cc1OC | -7.37 |  |
| Cc1ccc(C)c(N2CCN(CCCNC(=O)Nc3ccc(Cl)cc3)CC2)c1 | -5.33 |  |
| CC(=O)c1ccc[n+](C(C)CCC(C)[n+]2cccc(C(C)=O)c2)c1 (configuration not stated) | -9.54 |  |
